Source: the supplement of paper PMC10849652
The full data set covers some 8,800 targets. This sample favours those with a hit. About 0.5% of all pairs of compound and target were hits. Values without a mark were called inactive.

Key:
Experiment in all cases: log2 fold change, soluble protein after heating vs DMSO (PISA); higher = thermal stabilisation; K562 lysate, 10 uM; active = over 0.2 and 3.5 SD of the protein, either way, in both replicates (recomputed)
[1] = compound: C#Cc1cccc(Nc2ncnc3cc(OCCOC)c(OCCOC)cc23)c1 [erlotinib]
Outline: (§1)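 Pellets of K562 cells were dounce-homogenised in PBS pH 7.4 with 1 mM MgCl2, and the crude extract was held at 1 mg/mL protein for a 30 min treatment with 10 μM compound. Aliquots were heated for 3 min over 48°C-58°C and pooled before NP-40 was added to 0.5% at 4°C. The supernatant from 21,000xg for 90 min was quantified by TMTpro 16plex LC-MS/MS with channel sums equalised. Values are reported from duplicates as log-two fold change in thermal stability relative to solvent controls.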

[2] = compound: C/C(=N\NC(=O)C1=CC(=CC=C1)S(=O)(=O)N2CCOCC2)/C3=C(C=CC(=C3)Cl)O
Outline: as §1

[3] = compound: C1=CC(=CC=C1C2=NC3=C(N2)C=C(C=C3)C(=O)N)OC4=CC=C(C=C4)Cl
Outline: as §1

[4] = compound: C1=CC2=C(C=CC(=C2)/C=C\3/C(=O)NC(=NCC4=CC=CS4)S3)N=C1
Outline: as §1

[5] = compound: C1=CC2=NC=CN=C2C=C1/C=C/3\C(=O)NC(=O)S3
Outline: as §1

[6] = compound: C1=CC=C(C=C1)C2=NC(=C(N2)C3=CC=NC=C3)C4=CC(=C(C=C4)Cl)O
Outline: as §1

[7] = compound: C1=CC=C2C(=C1)C3=NNC4=CC=CC(=C43)C2=O
Outline: as §1

[8] = compound: C1CCN(C1)C(=O)NC2=CC=CC(=C2)NC3=NC=C(C(=N3)NCCC4=CN=CN4)Br
Outline: as §1

[9] = compound: C1CN(CCC1(CC2=CC=C(C=C2)Cl)N)C3=NC=NC4=C3C=CN4
Outline: as §1

[10] = compound: C1COCCN1CCN2C3=CC=CC=C3N=C2NC(=O)C4=CC(=CC=C4)[N+](=O)[O-] [IRAK-1-4 Inhibitor I]
Outline: as §1

Sequence of UniProt Q9NZT2 (Q9NZT2 whole entry, looked up): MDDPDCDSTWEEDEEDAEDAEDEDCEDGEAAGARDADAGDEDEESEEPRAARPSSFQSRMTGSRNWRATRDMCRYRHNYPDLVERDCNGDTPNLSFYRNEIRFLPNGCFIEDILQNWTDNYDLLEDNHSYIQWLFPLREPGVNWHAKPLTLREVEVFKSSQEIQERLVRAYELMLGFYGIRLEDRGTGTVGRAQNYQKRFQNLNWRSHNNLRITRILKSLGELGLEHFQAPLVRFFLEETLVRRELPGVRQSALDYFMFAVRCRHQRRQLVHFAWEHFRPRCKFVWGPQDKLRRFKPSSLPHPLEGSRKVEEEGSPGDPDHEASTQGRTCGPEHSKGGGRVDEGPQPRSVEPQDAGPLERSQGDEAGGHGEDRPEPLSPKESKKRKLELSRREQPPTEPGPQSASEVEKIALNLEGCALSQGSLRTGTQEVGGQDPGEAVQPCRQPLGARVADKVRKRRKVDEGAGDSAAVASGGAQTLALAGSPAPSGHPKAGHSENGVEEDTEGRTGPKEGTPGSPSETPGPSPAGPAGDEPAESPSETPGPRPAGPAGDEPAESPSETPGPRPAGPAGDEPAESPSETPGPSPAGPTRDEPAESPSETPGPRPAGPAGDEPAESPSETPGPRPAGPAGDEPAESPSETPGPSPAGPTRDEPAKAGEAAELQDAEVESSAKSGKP
Sequence of UniProt Q6ZNJ1 (Q6ZNJ1 whole entry, looked up): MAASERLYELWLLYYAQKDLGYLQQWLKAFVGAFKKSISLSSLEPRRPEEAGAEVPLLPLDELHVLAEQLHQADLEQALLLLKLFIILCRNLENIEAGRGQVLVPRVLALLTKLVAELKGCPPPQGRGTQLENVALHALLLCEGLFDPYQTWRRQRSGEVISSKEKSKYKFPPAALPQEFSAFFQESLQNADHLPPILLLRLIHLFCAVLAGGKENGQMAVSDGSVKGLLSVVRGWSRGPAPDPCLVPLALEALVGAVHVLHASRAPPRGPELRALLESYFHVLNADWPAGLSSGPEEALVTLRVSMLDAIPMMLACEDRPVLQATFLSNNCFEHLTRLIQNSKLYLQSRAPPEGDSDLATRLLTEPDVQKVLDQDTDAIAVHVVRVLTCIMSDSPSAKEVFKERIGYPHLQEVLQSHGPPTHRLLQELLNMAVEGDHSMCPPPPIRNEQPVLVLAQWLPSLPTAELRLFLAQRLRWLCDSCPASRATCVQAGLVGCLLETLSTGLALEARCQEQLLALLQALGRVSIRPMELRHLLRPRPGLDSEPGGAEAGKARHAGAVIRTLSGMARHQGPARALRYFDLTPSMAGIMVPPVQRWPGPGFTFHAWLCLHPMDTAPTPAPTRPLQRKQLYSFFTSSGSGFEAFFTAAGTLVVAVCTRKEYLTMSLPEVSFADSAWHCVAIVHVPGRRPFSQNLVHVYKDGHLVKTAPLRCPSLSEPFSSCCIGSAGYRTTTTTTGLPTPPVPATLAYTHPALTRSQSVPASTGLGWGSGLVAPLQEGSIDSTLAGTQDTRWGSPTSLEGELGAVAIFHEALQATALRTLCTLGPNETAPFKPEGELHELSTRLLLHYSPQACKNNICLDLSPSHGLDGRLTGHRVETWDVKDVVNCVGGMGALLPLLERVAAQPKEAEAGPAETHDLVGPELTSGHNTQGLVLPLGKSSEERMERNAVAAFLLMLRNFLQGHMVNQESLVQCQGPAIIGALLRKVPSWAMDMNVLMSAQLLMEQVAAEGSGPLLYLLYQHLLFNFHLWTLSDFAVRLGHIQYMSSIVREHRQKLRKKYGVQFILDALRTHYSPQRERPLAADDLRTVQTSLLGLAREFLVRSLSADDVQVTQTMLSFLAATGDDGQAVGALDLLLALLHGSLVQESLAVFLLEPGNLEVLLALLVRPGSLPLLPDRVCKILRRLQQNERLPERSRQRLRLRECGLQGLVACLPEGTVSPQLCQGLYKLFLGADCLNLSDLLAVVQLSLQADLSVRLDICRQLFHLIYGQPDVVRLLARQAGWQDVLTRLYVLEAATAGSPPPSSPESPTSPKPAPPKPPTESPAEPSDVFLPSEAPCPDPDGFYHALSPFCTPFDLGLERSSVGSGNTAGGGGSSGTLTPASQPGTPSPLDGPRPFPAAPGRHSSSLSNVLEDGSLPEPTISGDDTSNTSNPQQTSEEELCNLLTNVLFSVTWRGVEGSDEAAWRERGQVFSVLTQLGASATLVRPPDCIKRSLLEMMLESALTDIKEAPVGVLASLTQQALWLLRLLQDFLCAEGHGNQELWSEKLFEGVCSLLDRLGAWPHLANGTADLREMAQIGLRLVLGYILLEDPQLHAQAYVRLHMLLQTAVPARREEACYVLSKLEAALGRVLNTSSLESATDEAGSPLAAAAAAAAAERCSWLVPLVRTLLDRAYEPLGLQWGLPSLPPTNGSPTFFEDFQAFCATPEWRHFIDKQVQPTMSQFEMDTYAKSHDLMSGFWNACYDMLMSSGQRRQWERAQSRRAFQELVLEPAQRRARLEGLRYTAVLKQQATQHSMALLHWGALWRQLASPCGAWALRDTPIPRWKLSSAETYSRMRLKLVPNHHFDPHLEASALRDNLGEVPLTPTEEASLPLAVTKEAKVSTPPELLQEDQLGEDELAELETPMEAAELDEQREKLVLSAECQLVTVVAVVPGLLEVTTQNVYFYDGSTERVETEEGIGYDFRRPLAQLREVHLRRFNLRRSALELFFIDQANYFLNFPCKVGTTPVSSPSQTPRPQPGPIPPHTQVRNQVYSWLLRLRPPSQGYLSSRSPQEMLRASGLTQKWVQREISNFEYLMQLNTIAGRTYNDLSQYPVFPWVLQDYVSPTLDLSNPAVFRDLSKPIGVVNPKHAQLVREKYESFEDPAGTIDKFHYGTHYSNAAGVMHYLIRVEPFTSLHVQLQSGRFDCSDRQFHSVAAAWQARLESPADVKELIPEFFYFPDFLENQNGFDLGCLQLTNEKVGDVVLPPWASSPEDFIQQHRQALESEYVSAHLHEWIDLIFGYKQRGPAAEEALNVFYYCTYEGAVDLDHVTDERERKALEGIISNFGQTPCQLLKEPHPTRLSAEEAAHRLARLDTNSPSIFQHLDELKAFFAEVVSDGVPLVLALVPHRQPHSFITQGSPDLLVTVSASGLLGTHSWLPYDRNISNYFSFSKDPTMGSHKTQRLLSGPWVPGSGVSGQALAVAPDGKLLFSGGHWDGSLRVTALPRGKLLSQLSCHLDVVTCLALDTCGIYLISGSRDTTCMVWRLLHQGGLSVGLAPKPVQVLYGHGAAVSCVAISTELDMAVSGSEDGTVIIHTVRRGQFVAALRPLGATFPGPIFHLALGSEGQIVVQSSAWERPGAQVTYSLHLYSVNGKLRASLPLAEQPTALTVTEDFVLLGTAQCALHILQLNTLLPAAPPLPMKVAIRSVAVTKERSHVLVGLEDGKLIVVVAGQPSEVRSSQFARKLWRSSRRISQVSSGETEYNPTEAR
Sequence of UniProt O00483 (O00483 whole entry, looked up): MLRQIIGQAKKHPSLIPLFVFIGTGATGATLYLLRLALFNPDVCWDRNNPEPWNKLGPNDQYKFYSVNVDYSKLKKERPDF
Sequence of UniProt O95644 (O95644 whole entry, looked up): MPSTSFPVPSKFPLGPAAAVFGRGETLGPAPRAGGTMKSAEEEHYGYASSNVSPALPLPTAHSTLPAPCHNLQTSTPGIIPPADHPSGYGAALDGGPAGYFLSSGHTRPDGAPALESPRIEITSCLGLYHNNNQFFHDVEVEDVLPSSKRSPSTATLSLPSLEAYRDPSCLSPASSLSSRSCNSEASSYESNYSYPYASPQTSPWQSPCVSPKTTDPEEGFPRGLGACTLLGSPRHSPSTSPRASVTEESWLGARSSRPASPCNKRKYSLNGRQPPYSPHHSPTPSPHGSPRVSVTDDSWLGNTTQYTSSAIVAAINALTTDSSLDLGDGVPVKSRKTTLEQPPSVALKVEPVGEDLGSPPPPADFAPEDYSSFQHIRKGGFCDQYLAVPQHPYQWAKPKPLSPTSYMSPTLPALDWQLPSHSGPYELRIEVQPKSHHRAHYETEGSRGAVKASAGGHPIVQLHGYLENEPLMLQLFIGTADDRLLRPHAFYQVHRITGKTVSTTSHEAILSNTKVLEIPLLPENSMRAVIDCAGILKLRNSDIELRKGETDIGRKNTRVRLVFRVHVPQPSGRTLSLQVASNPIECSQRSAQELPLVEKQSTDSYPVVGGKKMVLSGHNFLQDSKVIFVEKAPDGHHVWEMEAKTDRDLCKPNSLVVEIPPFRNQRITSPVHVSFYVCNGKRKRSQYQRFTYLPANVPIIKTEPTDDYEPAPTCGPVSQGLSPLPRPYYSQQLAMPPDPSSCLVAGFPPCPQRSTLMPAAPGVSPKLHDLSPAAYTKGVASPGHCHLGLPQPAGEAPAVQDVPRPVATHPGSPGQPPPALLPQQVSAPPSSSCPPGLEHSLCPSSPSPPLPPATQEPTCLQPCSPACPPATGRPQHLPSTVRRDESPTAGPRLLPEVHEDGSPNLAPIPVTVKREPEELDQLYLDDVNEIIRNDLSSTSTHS
Sequence of UniProt Q9BTC8 (Q9BTC8 whole entry, looked up): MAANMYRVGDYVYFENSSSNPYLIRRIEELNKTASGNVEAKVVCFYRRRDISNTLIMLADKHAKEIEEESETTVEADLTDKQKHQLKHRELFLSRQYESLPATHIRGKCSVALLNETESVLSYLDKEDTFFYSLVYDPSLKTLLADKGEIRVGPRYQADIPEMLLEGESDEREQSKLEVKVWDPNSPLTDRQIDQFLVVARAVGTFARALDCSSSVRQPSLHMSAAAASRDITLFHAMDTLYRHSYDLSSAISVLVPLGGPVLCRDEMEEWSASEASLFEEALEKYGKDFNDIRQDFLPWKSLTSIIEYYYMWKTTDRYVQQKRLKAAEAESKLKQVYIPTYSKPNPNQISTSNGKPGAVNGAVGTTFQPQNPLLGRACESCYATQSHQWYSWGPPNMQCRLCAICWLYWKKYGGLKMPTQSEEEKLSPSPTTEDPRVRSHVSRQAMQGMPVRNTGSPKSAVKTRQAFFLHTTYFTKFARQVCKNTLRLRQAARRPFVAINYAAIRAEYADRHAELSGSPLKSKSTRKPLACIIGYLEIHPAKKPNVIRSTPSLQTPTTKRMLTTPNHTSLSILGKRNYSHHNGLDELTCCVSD

Target	log2 fold change [1]	log2 fold change [2]	log2 fold change [3]	log2 fold change [4]	log2 fold change [5]	log2 fold change [6]	log2 fold change [7]	log2 fold change [8]	log2 fold change [9]	log2 fold change [10]
MSH3 (UniProt P20585)	-0.046	-0.021	0.042	0.011	-0.025	0.007	-0.026	-0.038	0.058	0.004
MRPS12 (UniProt O15235)	-0.015	-0.058	0	-0.044	-0.016	0.019	-0.251	-0.004	-0.127	0.043
NUDT4 (UniProt Q9NZJ9)	-0.043	0.233	-0.022	0.07	-0.055	-0.009	0.039	0.059	0.026	-0.026
NUP93 (UniProt Q8N1F7)	0.025	0.058	-0.042	0.021	0.032	-0.022	-0.049	0.002	0.015	-0.022
NEBL (UniProt O76041)	-0.014	-0.028	0.05	0.015	-0.048	0.001	-0.082	-0.087	0.013	0.054
MTA2 (UniProt O94776)	-0.025	-0.017	0.019	0.013	-0.012	-0.015	-0.023	-0.007	0.021	-0.005
NCK1 (UniProt P16333)	0.02	0.036	0.04	-0.007	-0.01	-0.009	-0.072	-0.024	0.049	0.002
NEXN (UniProt Q0ZGT2)	0.091	-0.011	-0.019	-0.067	-0.154	-0.144	-0.049	-0.255	0.28	-0.133
NUP188 (UniProt Q5SRE5)	0.066	0.011	-0.01	0.004	-0.007	-0.03	-0.034	0.027	-0.003	0.023
NBEAL2 (UniProt Q6ZNJ1)	0.032	0.011	-0.031	0.038	0.017	-0.004	-0.032	-0.012	0.024	-0.01
OGFOD2 (UniProt Q6N063)	0.034	-0.151	-0.093	-0.074	0.022	-0.034	0.001	0.003	0.006	-0.04
NAT1 (UniProt P18440)	0.001	-0.011	-0.007	-0.136	-0.015	-0.011	0.528 (active)	-0.021	0.035	-0.013
NFATC1 (UniProt O95644)	-0.002	-0.431	0.045	-0.04	-0.02	0.065	0.009	0.044	0.092	0.077
MSI2 (UniProt Q96DH6)	-0.04	-0.277	0.035	-0.047	0.084	-0.034	-0.011	0.03	0.027	0.057
NCKAP1L (UniProt P55160)	0.005	-0.06	-0.006	0.196	0.055	-0.032	-0.156	0.06	0.084	0.06
NIPBL (UniProt Q6KC79)	-0.025	0.044	-0.003	0.009	0.005	-0.013	0.003	-0.014	0.007	-0.043

Target	log2 fold change [1]	log2 fold change [2]	log2 fold change [3]	log2 fold change [4]	log2 fold change [5]	log2 fold change [6]	log2 fold change [7]	log2 fold change [8]	log2 fold change [9]	log2 fold change [10]
NEK9 (UniProt Q8TD19)	-0.008	0.038	-0.028	-0.022	-0.021	-0.013	0.154	0.083	-0.009	0.142
PAXBP1 (UniProt Q9Y5B6)	0.019	-0.035	0.025	-0.01	0.018	0.026	-0.04	-0.022	0.029	0.013
NDUFS1 isoform 2 (UniProt P28331)	-0.006	0.033	-0.045	0.025	0.027	-0.033	-0.027	-0.052	0.006	0.006
MTA3 (UniProt Q9BTC8)	0.025	-0.051	0.02	-0.022	-0.078	-0.046	0	0.004	0.025	0.012
NFATC2IP (UniProt Q8NCF5)	0.001	0.026	-0.036	0.006	0.016	0.031	-0.071	0.013	-0.016	-0.009
NARF (UniProt Q9UHQ1)	0.005	0.006	0.042	0.007	-0.005	0.004	0.004	-0.009	-0.021	-0.009
NUMB (UniProt P49757)	-0.029	0.01	0.044	-0.052	-0.009	-0.009	-0.029	-0.107	-0.043	0.022
NCAPG (UniProt Q9BPX3)	-0.008	-0.018	-0.004	-0.01	-0.007	0.006	-0.026	0.002	0.013	-0.011
MTOR (UniProt P42345)	0.02	0.031	-0.058	-0.022	0.038	0.025	-0.018	-0.012	0.003	0.006
NAA30 (UniProt Q147X3)	0.015	-0.027	0.061	0.026	-0.007	-0.046	-0.038	-0.088	-0.031	0.085
NADK2 (UniProt Q4G0N4)	0.005	-0.024	0.011	0.104	-0.026	-0.003	-0.017	-0.019	0.031	0.025
NT5DC2 isoform 2 (UniProt Q9H857)	0.027	0.008	0.068	0.03	0.505 (active)	-0.059	0.04	-0.015	0.036	0.002
NCOR2 (UniProt C9J0Q5)	0.044	0.033	0.04	-0.082	-0.008	0.054	-0.173	-0.002	0.049	0.032
NDUFA4 (UniProt O00483)	0.038	0.092	-0.012	0.055	0.009	0.055	0.046	0.012	0.001	-0.01
OGFR (UniProt Q9NZT2)	0.023	0.023	0.018	-0.015	-0.012	-0.011	-0.027	-0.01	0.038	-0.012
